Results from PubChem BioAssay (NCATS).
Where “and” joins values, the source holds several entries; their conditions need not be identical. Equal values may be shown once. Values without a mark were called inactive. Results filed as inconclusive are left out. Calls of active or inactive are those of the source. Unless noted, calls come from the whole dose curve; as a rule, active = well fitted activation curve with a large enough effect; inconclusive = small, poorly fitted or top-dose-only effect; inactive = flat fitted curve, though single readings scatter.

Tests used:
[1] = qHTS assay for small molecule agonists of the antioxidant response element (ARE) signaling pathway (AID 651741; active = well fitted activation curve with a large enough effect in the signal ratio; the % refers to the signal ratio; note: potency is the fitted concentration of half-maximal effect; for activation: % of control where 0% means no effect)
Method in brief: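 HepG2 ARE-bla cells plated at 2,000 cells/well and incubated 5 h at 37 C/5% CO2 received 23 nL compound in DMSO. After 16 h at 37 C, LiveBLAzer B/G FRET substrate was applied for 2 h at room temperature and fluorescence read.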

[2] = qHTS assay for small molecule activators of the p53 signaling pathway (AID 651743; active = well fitted activation curve with a large enough effect in the signal ratio, not every such curve was filed as active; the % refers to the signal ratio; note: series mostly up to about 92 µM; % of control where 0% means no effect); conditions: HCT-116 p53RE-bla, beta-lactamase FRET ratio, 16 h; activation: active compounds read high
Method in brief: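 HCT-116 p53RE-bla, 4,000 cells/well; 5 h settle; cpd/DMSO 16 h, 37 C; LiveBLAzer B/G 2 h RT; fluorescence intensity.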

[3] = qHTS assay for small molecule activators of the nuclear factor-kappa B (NF-kB) signaling pathway (AID 651749; active = well fitted activation curve with a large enough effect in the signal ratio; the % refers to the signal ratio; note: series mostly up to about 77 µM; % of control where 0% means no effect); conditions: NF-kB-bla ME-180 cells, beta-lactamase FRET ratio, 16 h; active compounds read high
Method in brief: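 Incubation lasted 16 hr at 37C in 5% CO2 after 23 nL compound addition to ME-180 NF-kB-bla cells. Activation appears as beta-lactamase-mediated FRET loss.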

[4] = qHTS assay for environmental chemicals that activate the Aryl hydrocarbon Receptor (AhR) signaling pathway (AID 651777); conditions: 1A2-DRE human hepatoma cells, luciferase, 24 h; activation: active compounds read high; note: % of control where 0% means no effect; nearly all actives have a fitted effect of over 15% in size
Method in brief: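 Human hepatoma 1A2-DRE cells stably carrying a DRE/CYP1A2 promoter–luciferase reporter, 1,200 cells/well, exposed to compound 24 hr at 37 C. Luciferase read by One-Glo luminescence after 30 min at room temperature; increased signal marks AhR activation.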

[5] = target: Peroxisome proliferator-activated receptor alpha (Homo sapiens) (UniProt Q07869); assay: qHTS assay for small molecule agonists of the peroxisome proliferator-activated receptor alpha (PPARalpha) signaling pathway (AID 651778); conditions: PathHunter PPARalpha complementation, chemiluminescence, 6 h; active compounds read high; note: % of control where 0% means no effect
Sequence of Peroxisome proliferator-activated receptor alpha (Homo sapiens) (Q07869 whole entry, looked up, the tested form may be a part): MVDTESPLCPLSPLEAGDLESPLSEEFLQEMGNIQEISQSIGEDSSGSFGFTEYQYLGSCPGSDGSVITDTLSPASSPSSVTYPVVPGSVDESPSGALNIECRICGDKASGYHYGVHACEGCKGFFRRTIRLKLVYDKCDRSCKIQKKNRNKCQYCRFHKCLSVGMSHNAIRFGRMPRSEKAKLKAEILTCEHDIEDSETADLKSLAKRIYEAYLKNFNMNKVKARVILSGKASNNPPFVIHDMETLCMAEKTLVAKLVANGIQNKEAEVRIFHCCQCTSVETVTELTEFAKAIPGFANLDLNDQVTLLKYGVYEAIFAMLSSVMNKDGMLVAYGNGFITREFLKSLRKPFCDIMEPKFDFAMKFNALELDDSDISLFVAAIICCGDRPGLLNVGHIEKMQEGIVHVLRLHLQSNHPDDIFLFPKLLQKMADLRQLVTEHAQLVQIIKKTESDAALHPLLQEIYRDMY
Method in brief: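 Enzyme-fragment complementation assay in which ligand-bound PPARalpha translocates and forms an active enzyme that generates chemiluminescence. Cells were plated overnight, exposed to compound for 6 hr at 37 C, and then given detection reagent for 60 min at room temperature.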

[6] = target: Tumor necrosis factor (Homo sapiens) (UniProt P01375); assay: qHTS assay to identify small molecules that stimulate Tumor Necrosis Factor-alpha (TNF-alpha) secretion (AID 651757; active = well fitted curve in the direction sought with a large enough effect in the signal ratio; the % refers to the signal ratio; note: 0% is about no effect)
Sequence of Tumor necrosis factor (Homo sapiens) (P01375 whole entry, looked up): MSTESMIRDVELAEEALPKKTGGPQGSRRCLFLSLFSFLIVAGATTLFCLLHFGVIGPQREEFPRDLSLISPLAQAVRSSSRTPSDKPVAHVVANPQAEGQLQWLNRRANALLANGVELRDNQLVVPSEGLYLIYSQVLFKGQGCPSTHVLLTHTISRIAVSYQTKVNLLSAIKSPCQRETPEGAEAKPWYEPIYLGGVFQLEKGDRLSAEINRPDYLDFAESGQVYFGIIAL
Method in brief: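 Secreted TNF-alpha from compound-treated THP-1 cells (17 hrs, 37 C) was quantified with a homogeneous time-resolved fluorescence antibody assay.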

[7] = qHTS assay to identify small molecules that stimulate interleukin-8 (IL-8) secretion (AID 651758; active = well fitted activation curve with a large enough effect in the signal ratio; the % refers to the signal ratio; note: 0% is about no effect)
Method in brief: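 THP-1 cells (2000/well) exposed to compound 16 h at 37 C; secreted IL-8 then detected by HTRF with cryptate- and XL665-labelled anti-IL-8 antibody pair after 1-3 h at room temperature.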

[8] = qHTS assay for small molecule disruptors of the mitochondrial membrane potential - 1 hr assay (AID 651754; calls by dose curve; note: % is set by controls: 0 for no effect and ±100 for the full control effect; nearly all actives have a fitted effect of over 35% in size)
Method in brief: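 Steps: seed HepG2 cells and let attach overnight; pin-transfer compound or vehicle; incubate 1 hr at 37C; add Mito-MPS dye for 30 min; read two-channel fluorescence for monomer and aggregate forms.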

[9] = qHTS assay for small molecule disruptors of the mitochondrial membrane potential - 5 hr assay (AID 651755; calls by dose curve; note: % is set by controls: 0 for no effect and ±100 for the full control effect; nearly all actives have a fitted effect of over 40% in size)
Method in brief: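 HepG2 cells (2,000/well), attached overnight, exposed to compound 5 hr at 37C, then Mito-MPS dye 30 min. Fluorescence read for monomers (490/535 nm) and aggregates (540/590 nm).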

CN1C(=O)c2ccccc2C1=O
Potency [1]: inactive | activation [2]: 8.47% | activation [3]: 0.745% | activation [4]: 1.05% | max response [5]: -1.08%

COC(=O)c1c(Cl)c(Cl)c(C(=O)OC)c(Cl)c1Cl
Potency [1]: 54.5 µM (active) | activation [2]: 1.22% | activation [3]: 0.623% | activation [4]: 0.102% | max response [5]: -0.617%

CC(C)C(C)(C)C(C)(C)C(C)(C)S
Potency [1]: inactive | activation [2]: 1.86% and -1.44% | activation [3]: -1.05% and -0.196% | outcome [6]: inactive | outcome [7]: inactive | activation [4]: 1.1% and 1.7% | max response [5]: -3.79% and -2.56%

CC(C)(c1ccc(O)cc1)c1ccc(O)cc1
activation [2]: -1.88% and -5.31% and -3.08% | activation [3]: -0.409% and -2.36% and -2.41% | outcome [6]: inactive | activation [4]: 3.05% and 4.15% and 3.72% | max response [5]: -6.65% and -3.38% and -3.11%

CCCCC(CC)COC(=O)c1ccccc1C(=O)O (configuration not stated)
activation [2]: -2.67% and -0.261% | Potency [8]: inactive | Potency [9]: inactive | outcome [6]: inactive | outcome [7]: inactive

O=C(Oc1ccccc1)c1cccc(C(=O)Oc2ccccc2)c1
max response [5]: 4.8%

CCCC(=O)c1cc(O)c(O)cc1O
activation [2]: -5.77% | activation [3]: 0.282% | Potency [9]: inactive | activation [4]: -2.11% | max response [5]: -3.73%

Oc1ccccc1
activation [2]: -2.44% and -1.24% and 0.0138% | outcome [6]: inactive | activation [4]: -1.73% and 0.212% and 0.333% | max response [5]: -1.31% and -1.33% and -1.91%

O=C(c1ccccc1)c1ccccc1
activation [2]: -6.89% and 0.517% | Potency [8]: inactive | Potency [9]: inactive | outcome [6]: inactive | activation [4]: -0.735% and 18.8% | max response [5]: -0.839% and -0.419%

Nc1cccc2c(N)cccc12
activation [2]: -3.42% and 1.45% | activation [3]: -0.416% and 0.0033% | max response [5]: -0.422% and -2.29%

Nc1ccc(O)cc1
Potency [1]: 26.6 µM (active) | max response [5]: -0.783%

Brc1ccccc1-c1ccccc1
Potency [1]: inactive | activation [2]: 0.157% | activation [3]: -0.27% | Potency [8]: inactive | Potency [9]: inactive | outcome [6]: inactive | outcome [7]: inactive | max response [5]: -0.0593%

O=C(Oc1ccccc1)c1ccccc1O
Potency [1]: inactive | outcome [6]: inactive | activation [4]: -0.0038% and 1.61% | max response [5]: 7.82% and -2.96%

Cc1cc(C(C)(C)C)c(O)c(C(C)(C)C)c1
Potency [1]: inactive | activation [2]: -3.94% and -1.07% | activation [3]: -0.477% | outcome [6]: inactive | activation [4]: 0.771% and -0.0452% | max response [5]: 0.589%

Cc1ncc(CO)c(CO)c1O
Potency [1]: inactive | activation [4]: -1.88% | max response [5]: -1.89%

OCCOCCN1CCN(C(c2ccccc2)c2ccc(Cl)cc2)CC1 (configuration not stated)
Potency [1]: inactive | activation [2]: -1.54% | max response [5]: -2.06%
